# Substitutions are numbered along the chain they refer to.
# Experiments:
# Experiment in all cases: yeast three-hybrid, YBZ-1, SC-Leu-His + 0.5 mM 3-AT, 4 days
# Conditions in all cases: tags: N-Gal4 AD-HA kept; label: inside an RPR1-promoter hybrid RNA with tandem MS2 sites; ssRNA
# PUM1 PUF domain R5-RQW = PUM1 PUF domain R5-RQW (Homo sapiens, UniProt Q14671 828-1176, C1007R;R1008Q;Q1011W)
# In short: (§1)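 Pumilio-1 PUF domain libraries, randomized (NNK) at the three base-contacting residues of each repeat, were co-expressed with matching RNA elements from a centromeric plasmid in strain YBZ-1 (LexA–MS2 coat fusion, HIS3 reporter). Transformants were plated on SC-Leu (input) and SC-Leu-His + 0.5 mM 3-AT (selection) for four days, and repeat regions were PCR-amplified and Illumina-sequenced. The interaction score is the log2 change in variant frequency from input to selection, with pseudocount 1 where absent.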
# PUM1 PUF domain R5-CSR = PUM1 PUF domain R5-CSR (Homo sapiens, UniProt Q14671 828-1176, R1008S;Q1011R)
# In short: as §1
# PUM1 PUF domain R5-GIR = PUM1 PUF domain R5-GIR (Homo sapiens, UniProt Q14671 828-1176, C1007G;R1008I;Q1011R)
# In short: as §1
# PUM1 PUF domain R1-RWQ = PUM1 PUF domain R1-RWQ (Homo sapiens, UniProt Q14671 828-1176, S863R;R864W)
# In short: as §1
# PUM1 PUF domain R1-HFK = PUM1 PUF domain R1-HFK (Homo sapiens, UniProt Q14671 828-1176, S863H;R864F;Q867K)
# In short: as §1
# PUM1 PUF domain R7-RPI = PUM1 PUF domain R7-RPI (Homo sapiens, UniProt Q14671 828-1176, S1079R;N1080P;E1083I)
# In short: as §1
# PUM1 PUF domain R6-HWC = biological target: T1, PUM1 PUF domain R6-HWC (Homo sapiens, UniProt Q14671 828-1176, N1043H;Y1044W;Q1047C)
# T1 sequence: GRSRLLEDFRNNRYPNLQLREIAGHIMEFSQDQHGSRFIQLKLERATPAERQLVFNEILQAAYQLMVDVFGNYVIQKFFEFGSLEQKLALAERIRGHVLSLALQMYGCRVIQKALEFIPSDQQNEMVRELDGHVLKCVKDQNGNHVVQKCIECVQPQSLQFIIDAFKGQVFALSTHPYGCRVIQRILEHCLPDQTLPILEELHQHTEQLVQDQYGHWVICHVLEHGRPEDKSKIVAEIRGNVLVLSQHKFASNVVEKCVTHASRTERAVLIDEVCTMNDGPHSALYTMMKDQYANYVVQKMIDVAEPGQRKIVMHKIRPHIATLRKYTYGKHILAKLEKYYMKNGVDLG
# In short: as §1
# PUM1 PUF domain R6-AWE = biological target: T2, PUM1 PUF domain R6-AWE (Homo sapiens, UniProt Q14671 828-1176, N1043A;Y1044W;Q1047E)
# T2 sequence: T1 sequence with H216A, C220E
# In short: as §1
# PUM1 PUF domain R6-TFK = biological target: T3, PUM1 PUF domain R6-TFK (Homo sapiens, UniProt Q14671 828-1176, N1043T;Y1044F;Q1047K)
# T3 sequence: T1 sequence with H216T, W217F, C220K
# In short: as §1
# PUM1 PUF domain R3-AFG = PUM1 PUF domain R3-AFG (Homo sapiens, UniProt Q14671 828-1176, C935A;R936F;Q939G)
# In short: as §1
# PUM1 PUF domain R3-EWL = PUM1 PUF domain R3-EWL (Homo sapiens, UniProt Q14671 828-1176, C935E;R936W;Q939L)
# In short: as §1
# PUM1 PUF domain R4-ARA = PUM1 PUF domain R4-ARA (Homo sapiens, UniProt Q14671 828-1176, N971A;H972R;Q975A)
# In short: as §1
# PUM1 PUF domain R8-KRY = PUM1 PUF domain R8-KRY (Homo sapiens, UniProt Q14671 828-1176, N1122K;Y1123R;Q1126Y)
# In short: as §1
# PUM1 PUF domain R8-PRR = PUM1 PUF domain R8-PRR (Homo sapiens, UniProt Q14671 828-1176, N1122P;Y1123R;Q1126R)
# In short: as §1
# PUM1 PUF domain R8-YYF = PUM1 PUF domain R8-YYF (Homo sapiens, UniProt Q14671 828-1176, N1122Y;Q1126F)
# In short: as §1
sequence,measurement,setting,value
GGCUAGAACUAGUGGAUCCCCCGGCGCCCGGCGGCUCGAGCCCGGGUAAGUGUCAAUAGUCUGCAUGCCGCCGGGCGCCAUGCCUGCAGGUCGACUCUAGAAAACAUG,binding signal,PUM1 PUF domain R5-RQW,1.8 log2 enrichment (interaction score)
same,binding signal,PUM1 PUF domain R5-CSR,4.8 log2 enrichment (interaction score)
same,binding signal,PUM1 PUF domain R5-GIR,4.37 log2 enrichment (interaction score)
GGCUAGAACUAGUGGAUCCCCCGGCGCCCGGCGGCUCGAGCCCGGGUAAGUGUAAAUCGUCUGCAUGCCGCCGGGCGCCAUGCCUGCAGGUCGACUCUAGAAAACAUG,binding signal,PUM1 PUF domain R1-RWQ,6.93 log2 enrichment (interaction score)
same,binding signal,PUM1 PUF domain R1-HFK,2.71 log2 enrichment (interaction score)
GGCUAGAACUAGUGGAUCCCCCGGCGCCCGGCGGCUCGAGCCCGGGUAAGUUUAAAUAGUCUGCAUGCCGCCGGGCGCCAUGCCUGCAGGUCGACUCUAGAAAACAUG,binding signal,PUM1 PUF domain R7-RPI,2.52 log2 enrichment (interaction score)
GGCUAGAACUAGUGGAUCCCCCGGCGCCCGGCGGCUCGAGCCCGGGUAAGUGAAAAUAGUCUGCAUGCCGCCGGGCGCCAUGCCUGCAGGUCGACUCUAGAAAACAUG,binding signal,PUM1 PUF domain R6-HWC,6.25 log2 enrichment (interaction score)
same,binding signal,PUM1 PUF domain R6-AWE,7.15 log2 enrichment (interaction score)
same,binding signal,PUM1 PUF domain R6-TFK,2.81 log2 enrichment (interaction score)
GGCUAGAACUAGUGGAUCCCCCGGCGCCCGGCGGCUCGAGCCCGGGUAAGUGUAAUUAGUCUGCAUGCCGCCGGGCGCCAUGCCUGCAGGUCGACUCUAGAAAACAUG,binding signal,PUM1 PUF domain R3-AFG,1.51 log2 enrichment (interaction score)
same,binding signal,PUM1 PUF domain R3-EWL,4.51 log2 enrichment (interaction score)
GGCUAGAACUAGUGGAUCCCCCGGCGCCCGGCGGCUCGAGCCCGGGUAAGUGUACAUAGUCUGCAUGCCGCCGGGCGCCAUGCCUGCAGGUCGACUCUAGAAAACAUG,binding signal,PUM1 PUF domain R4-ARA,2.79 log2 enrichment (interaction score)
GGCUAGAACUAGUGGAUCCCCCGGCGCCCGGCGGCUCGAGCCCGGGUAAGUGGAAAUAGUCUGCAUGCCGCCGGGCGCCAUGCCUGCAGGUCGACUCUAGAAAACAUG,binding signal,PUM1 PUF domain R6-AWE,4.11 log2 enrichment (interaction score)
GGCUAGAACUAGUGGAUCCCCCGGCGCCCGGCGGCUCGAGCCCGGGUAAGCGUAAAUAGUCUGCAUGCCGCCGGGCGCCAUGCCUGCAGGUCGACUCUAGAAAACAUG,binding signal,PUM1 PUF domain R8-KRY,3.46 log2 enrichment (interaction score)
same,binding signal,PUM1 PUF domain R8-PRR,4.08 log2 enrichment (interaction score)
same,binding signal,PUM1 PUF domain R8-YYF,5.85 log2 enrichment (interaction score)
GGCUAGAACUAGUGGAUCCCCCGGCGCCCGGCGGCUCGAGCCCGGGUAAGUCUAAAUAGUCUGCAUGCCGCCGGGCGCCAUGCCUGCAGGUCGACUCUAGAAAACAUG,binding signal,PUM1 PUF domain R7-RPI,0.71 log2 enrichment (interaction score)
GGCUAGAACUAGUGGAUCCCCCGGCGCCCGGCGGCUCGAGCCCGGGUAAGUGUAAGUAGUCUGCAUGCCGCCGGGCGCCAUGCCUGCAGGUCGACUCUAGAAAACAUG,binding signal,PUM1 PUF domain R3-AFG,0.76 log2 enrichment (interaction score)
GGCUAGAACUAGUGGAUCCCCCGGCGCCCGGCGGCUCGAGCCCGGGUAAGUGUAAAUGGUCUGCAUGCCGCCGGGCGCCAUGCCUGCAGGUCGACUCUAGAAAACAUG,binding signal,PUM1 PUF domain R1-RWQ,2.2 log2 enrichment (interaction score)
